Assay results: the supplement of paper PMC8728848
The sample as a whole holds a higher share of the strongest signals than the screen did.

B1: Surfactant Protein D (Human); Neck + Carbohydrate Recognition Domain (NCRD) (Homo sapiens) (protein)
chain: MLLFLLSALVLLTQPLGYLEAEMKTYSHRTMPSACTLVMCSSVESGLPGRDRDGREGPRGEKGDPGLPGAAGQAGMPGQAGPVGPKGDNGSVGEPGPKGDTGPSGPPGPPGVPGPAGREGALGKQGNIGPQGKPGPKGEAGPKGEVGAPGMQGSAGARGLAGPKGERGVPGERGVPGNTGAAGSAGAMGPQGSPGARGPPGLKGDKGIPGDKGAKGESGLPDVASLRQQVEALQGQVQHLQAAFSQYKKVELFPNGQSVGEKIFKTAQFVKPFTEAQLLCTQAGGQLASPRSAAENAALQQLVVAKNEAAFLSMTDSKTEGKFTYPTGESLVYSNWAPGEPNDDGGSADCVEIFTNGKWNDRACGAKRLVVCEF
B2: ASAL (Allium sativum), P83886 (protein)
chain: MGRTTSSPKAMMRIATVAAILTILASTCMARNVLTNGEGLYAGQSLDVEQYKFIMQDDCNLVLYEYSTPIWASNTGVTGKNGCRAVMQRDGNFVVYDVNGRPVWASNSVRGNGNYILVLQKDRNVVIYGSDIWSTGTYRRSVGGAVVMAMNGTVDGGSVIGPVVVNQNVTAAIRKVGTGAA

Experiments:
Assay in all cases: glycan array binding signal (z-score within array); higher = stronger binding
[1] = target: Fuc(a1-2)[Gal(a1-4)]Gal(b1-4)GlcNAc; conditions: glycan notation: IUPAC condensed, linker removed; mutation: E347A
Outline: (§1)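 Glycan array data were curated from 3228 arrays in the Consortium for Functional Glycomics database and kept only where the protein sequence was available. Glycan names were converted to IUPAC-condensed notation, and columns mapping to the same glycan were averaged. The binding signal is a within-array Z-score, averaged across arrays of the same protein sequence at different concentrations or buffers and across linkers. Negative Z-scores can be read as non-binding.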

[2] = target: Fuc(a1-3)[GalNAc(b1-4)]GlcNAc; conditions: glycan notation: IUPAC condensed, linker removed; mutation: E347A
Outline: as §1

Gal(a1-3)Gal(b1-4)GlcNAc = conditions: glycan notation: IUPAC condensed, linker removed; mutation: E347A
Outline: as §1

Gal(a1-3)GalNAc = conditions: glycan notation: IUPAC condensed, linker removed; mutation: E347A
Outline: as §1

Gal(a1-6)Glc = conditions: glycan notation: IUPAC condensed, linker removed; mutation: E347A
Outline: as §1

Gal(b1-2)Gal = conditions: glycan notation: IUPAC condensed, linker removed; mutation: E347A
Outline: as §1

[3] = target: Gal(b1-3)GlcNAc(b1-3)Gal(b1-4)GlcNAc; conditions: glycan notation: IUPAC condensed, linker removed; mutation: E347A
Outline: as §1

[4] = target: Gal(b1-3)[GlcNAc(b1-6)]GalNAc; conditions: glycan notation: IUPAC condensed, linker removed; mutation: E347A
Outline: as §1

[5] = target: Gal(b1-3)[Neu5Ac(a2-6)]GlcNAc(b1-6)Gal(b1-4)Glc; conditions: glycan notation: IUPAC condensed, linker removed; mutation: E347A
Outline: as §1

[6] = target: Gal(b1-4)GlcNAc(a1-6)Gal(b1-4)GlcNAc; conditions: glycan notation: IUPAC condensed, linker removed; mutation: E347A
Outline: as §1

[7] = target: Gal(b1-4)GlcNAc(b1-3)Gal(b1-4)GlcNAc; conditions: glycan notation: IUPAC condensed, linker removed; mutation: E347A
Outline: as §1

[8] = target: Gal(b1-4)GlcNAc(b1-3)GalNAc; conditions: glycan notation: IUPAC condensed, linker removed; mutation: E347A
Outline: as §1

[9] = target: Gal(b1-4)GlcNAc(b1-6)Gal(b1-4)GlcNAc; conditions: glycan notation: IUPAC condensed, linker removed; mutation: E347A
Outline: as §1

GlcNAc(b1-3)Gal = conditions: glycan notation: IUPAC condensed, linker removed; mutation: E347A
Outline: as §1

GlcNAc3Prop(b1-4)GlcNAc = conditions: glycan notation: IUPAC condensed, linker removed; mutation: E347A
Outline: as §1

Man(a1-2)Man(a1-3)Man = conditions: glycan notation: IUPAC condensed, linker removed; mutation: E347A
Outline: as §1

[10] = target: Man(a1-2)Man(a1-3)[Man(a1-2)Man(a1-6)]Man; conditions: glycan notation: IUPAC condensed, linker removed; mutation: E347A
Outline: as §1

[11] = target: Man(a1-2)Man(a1-3)[Man(a1-2)Man(a1-6)]Man(a1-6)[Man(a1-2)Man(a1-2)Man(a1-3)]Man; conditions: glycan notation: IUPAC condensed, linker removed; mutation: E347A
Outline: as §1

[12] = target: Man(a1-2)Man(a1-3)[Man(a1-6)]Man(a1-6)[Man(a1-2)Man(a1-3)]Man(b1-4)GlcNAc(b1-4)GlcNAc; conditions: glycan notation: IUPAC condensed, linker removed; mutation: E347A
Outline: as §1

[13] = target: Man(a1-2)Man(a1-6)[Man(a1-3)]Man(a1-6)[Man(a1-2)Man(a1-2)Man(a1-3)]Man; conditions: glycan notation: IUPAC condensed, linker removed; mutation: E347A
Outline: as §1

[14] = target: Man(a1-3)[Man(a1-6)]Man(a1-6)[Man(a1-2)Man(a1-3)]Man(b1-4)GlcNAc(b1-4)GlcNAc; conditions: glycan notation: IUPAC condensed, linker removed; mutation: E347A
Outline: as §1

[15] = target: Man(a1-3)[Man(a1-6)]Man(a1-6)[Man(a1-3)]Man(b1-4)GlcNAc(b1-4)GlcNAc; conditions: glycan notation: IUPAC condensed, linker removed; mutation: E347A
Outline: as §1

[16] = target: Neu5Ac(a2-3)Gal(b1-3)GlcNAc; conditions: glycan notation: IUPAC condensed, linker removed; mutation: E347A
Outline: as §1

[17] = target: Neu5Ac(a2-3)Gal6S(b1-4)[Fuc(a1-3)]GlcNAc; conditions: glycan notation: IUPAC condensed, linker removed; mutation: E347A
Outline: as §1

[18] = target: Neu5Gc(a2-3)Gal(b1-3)GlcNAc; conditions: glycan notation: IUPAC condensed, linker removed; mutation: E347A
Outline: as §1

[19] = target: Neu5Ac(a2-6)GlcNAc(b1-4)GlcNAc(b1-4)GlcNAc; conditions: glycan notation: IUPAC condensed, linker removed
Outline: as §1

Neu5Ac(a2-8)Neu5Ac = conditions: glycan notation: IUPAC condensed, linker removed
Outline: as §1

Binder	glycan array binding signal (z-score) [1]	glycan array binding signal (z-score) [2]	glycan array binding signal (z-score) (Gal(a1-3)Gal(b1-4)GlcNAc)	glycan array binding signal (z-score) (Gal(a1-3)GalNAc)	glycan array binding signal (z-score) (Gal(a1-6)Glc)	glycan array binding signal (z-score) (Gal(b1-2)Gal)	glycan array binding signal (z-score) [3]	glycan array binding signal (z-score) [4]	glycan array binding signal (z-score) [5]	glycan array binding signal (z-score) [6]	glycan array binding signal (z-score) [7]	glycan array binding signal (z-score) [8]	glycan array binding signal (z-score) [9]	glycan array binding signal (z-score) (GlcNAc(b1-3)Gal)	glycan array binding signal (z-score) (GlcNAc3Prop(b1-4)GlcNAc)	glycan array binding signal (z-score) (Man(a1-2)Man(a1-3)Man)	glycan array binding signal (z-score) [10]	glycan array binding signal (z-score) [11]	glycan array binding signal (z-score) [12]	glycan array binding signal (z-score) [13]	glycan array binding signal (z-score) [14]	glycan array binding signal (z-score) [15]	glycan array binding signal (z-score) [16]	glycan array binding signal (z-score) [17]	glycan array binding signal (z-score) [18]	glycan array binding signal (z-score) [19]	glycan array binding signal (z-score) (Neu5Ac(a2-8)Neu5Ac)
B1	-0.321	-0.435	-0.244	-0.384	-0.408	-0.48	-0.211	-0.15	-0.424	-0.244	0.532	-0.384	-0.317	-0.071	-0.18	1.58	6.34	-0.461	10.1	5.19	10.2	0.008	-0.335	-0.255	0	–	–
B2	–	–	–	–	–	–	–	–	–	–	–	–	–	–	–	–	–	–	–	–	–	–	–	–	–	-0.29	-0.25
